The record followed here is PubChem BioAssay AID2289 (National Center for Advancing Translational Sciences (NCATS), 2010).

The campaign covered roughly 340,000 compounds. About 3,300 (0.97%) were called active. Roughly 9% stayed inconclusive and do not appear here. The call rests on the fitted dose curve; in most records, active means well fitted inhibition curve with a large enough effect; inconclusive means small, poorly fitted or top-dose-only effect, or effect the other way; inactive means flat fitted curve, though single readings scatter. This is one part of the list.
Potency means the concentration at half of the fitted maximal effect.

A short description of the experiment: qHTS Assay for Modulators of miRNAs and/or Inhibitors of miR-21. Further: nearly all actives have a fitted effect of over 55% in size. The note with it: HeLa miR-21-FLuc reporter, luciferase luminescence, 48 h; actives lower the signal. From the text: MLSCN Grant: 1 R21 NS059478-01 Assay Provider: Qihong Huang, The Wistar Institute NCGC Assay Overview: MicroRNAs (miRNAs) are endogenously encoded small (~20-25 nucleotides), nonprotein-coding RNAs that are involved in post-transcriptional repression of target messenger RNAs (mRNAs) (Le and Hannon, 2004). Estimated to be involved in the regulation of 30% of all protein-coding mRNAs (Filipowicz et al., 2008), miRNAs play a significant role in many biological processes including cellular differentiation and tissue development (Ghildiyal and Zamore, 2009).
NCGC Assay Protocol Summary: Reagents: HeLa cells stably expressing firefly luciferase (FLuc) under the control of a CMV promoter (upstream) and a miR-21 binding sequence directly downstream of the gene. These cells endogenously express miR-21. Control compounds used were compound C3 (provided by collaborator), N6-phenyladenosine (MP Biomedicals, 0215379625), and DMSO. Assay Summary: 6uL of HeLa miR-21-FLuc cells in assay buffer (DMEM, Invitrogen #21063-029; 10% FBS, HyClone #SH30071.03) were dispensed at 2000cells/well (3.3 x 10^5 cells/mL) into Greiner solid-white TC-treated 1536-well plates using a Multidrop Combi (Thermo Fisher Scientific). Plates were incubated for one hour at 37 degree Celsius, 95% humidity, 5% CO2. These assay plates were then treated with 23nL of compound or DMSO using a Kalypsys pin tool, which allows for delivery of a 24-point titration of each compound to the assay plate, with a final compound concentration ranging from approximately 40uM to 5pM. Assay plates were then incubated for 48 hours. After incubation, plates were allowed to come to RT for one hour prior to delivery of 3uL of 3X luciferase detection reagent. After a 15 minute incubation to allow for cell lysis, luciferase activity was measured using a ViewLux CCD imager (PerkinElmer), with an average exposure time of 2-12 seconds. Keywords: NIH Roadmap, MLPCN, MLSMR, qHTS, miR-21, microRNA, firefly luciferase, FLuc.
A general note: Quantitative high-throughput screening tests each substance at several concentrations.
As to `COc1ccccc1-c1ccc(NC2CCCCC2)nn1`, the Potency was 7.36 µM (active).

Regarding `COc1ccc(/C=N/Nc2nncc3ccccc23)c(OC)c1`, the Potency is 5.85 µM (active).

With `CSc1ccc(NC(=O)NCc2ccccc2)cc1`, the Potency was 9.27 µM (active). With `COc1ccc(-c2c(C)nc3c(-c4ccccn4)cnn3c2N)cc1` the figure was 0.261 µM (active). Take `Cc1nn(-c2ccccc2)c(Cl)c1/C=N/NC(=O)c1ccco1`: the Potency is 3.29 µM (active). With `O=C(CCCc1ccccc1)Nc1cccc(C(=O)O)c1` the figure was 0.464 µM (active); with `COc1cccc2cc(-c3ccccc3)c(=O)oc12`, 1.65 µM (active). In the case of `O=C(COc1ccc(Cl)cc1Cl)NC(=O)N1CCCCC1`, the Potency is 6.56 µM (active). With `Cc1cccc(CCNc2nc3ccc(C)cc3n3cnnc23)c1` the figure was 16.5 µM (active). As to `CSc1n[nH]c(-c2ccc(C(F)(F)F)cc2)n1`, the Potency was 7.36 µM (active). Take `CC(=O)N1N=C(c2ccc(C)cc2)OC1c1ccc(C(C)C)cc1` (centres undefined): the Potency was 3.29 µM (active). For `Cc1cccc2c1-c1sc(C(=O)N3CCCCC3)cc1CO2` the value was 3.69 µM (active); for `CC(C)Nc1oc(-c2cccc3ccccc23)nc1C#N`, 13.1 µM (active). With `N#Cc1ccccc1OCc1nnc(-c2ccccc2Br)o1` the figure was 1.31 µM (active); with `NS(=O)(=O)c1ccccc1NC(=O)c1c(O)c2ccccc2[nH]c1=O`, 0.736 µM (active). Take `O=C(COc1ccccc1[N+](=O)[O-])Nc1ccc(Br)cc1`: the Potency is 3.29 µM (active). On to `Cc1ccc(NC(=O)CC2CCCC2)c(Br)c1`, for which the Potency is 14.7 µM (active).

As for `Cc1ccc(-c2cc(C(=O)Nc3cccnc3)[nH]n2)c(O)c1C`, the Potency was 2.93 µM (active). With `CCCC(=O)N1c2ccc(-c3csc(N)n3)cc2CC1C` (centres undefined) the figure was 1.85 µM (active). For `O=c1[nH]n(Cc2ccccc2)c(=O)c2ccccc12` the value was 13.1 µM (active); for `O=C(NC(=S)Nc1nc2ccccc2s1)c1cccs1`, 0.521 µM (active); for `Cc1ccc2nc(NC(=S)NC(=O)c3cccs3)sc2c1`, 0.656 µM (active). With `O=S(=O)(c1cc(F)ccc1F)N1CCC2(CC1)OCCO2` the figure was 5.21 µM (active); with `COc1cc2ccccc2cc1C(=O)NC(=S)Nc1cccc(C(=O)O)c1`, 14.7 µM (active); with `COc1ccc(C(=O)c2cc3cccc(OC)c3o2)cc1`, 3.29 µM (active). Take `COc1cc(OC)c(C(=O)Nc2ccc3ccccc3c2)cc1OC`: the Potency was 2.93 µM (active). With `COc1ccc(NC(=O)c2sc3nc[nH]c(=O)c3c2C)cc1` the figure was 5.85 µM (active).

With `COc1cccc2cc(C(=O)N3CCc4ccccc4C3)c(=O)oc12`, the Potency is 16.5 µM (active).

For `COc1cc(OC)c(C(=O)Nc2ccc(N(C)C)cc2)cc1OC`, the Potency was 8.26 µM (active). With `COc1ccc(NC(=O)c2ccc3nc[nH]c3c2)cc1` the figure was 7.36 µM (active); with `O=C(Nc1ccc2ccccc2c1)c1cc(F)c(F)cc1Cl`, 0.656 µM (active).

On to `COc1ccc(C(=O)Nc2ccc3cn[nH]c3c2)c(OC)c1`, for which the Potency is 4.65 µM (active). For `COc1ccc(-c2cccc(C(=O)Nc3cccc(C(=O)O)c3)c2)cc1`, the Potency is 6.56 µM (active). With `COc1cccc(NC(=O)c2cc3cccc(OC)c3o/c2=N\O)c1` the figure was 0.414 µM (active); with `COc1cccc2cc(C(=O)Nc3ccc(C)cc3)c(=O)oc12`, 0.736 µM (active). For `CCOC(=O)CC(NC(=O)c1cc2cccc(OC)c2oc1=O)c1ccc(OC)cc1` (centres undefined) the value was 16.5 µM (active); for `COc1cccc(NC(=O)c2cc3ccccc3cc2OC)c1`, 2.33 µM (active).

On to `COc1ccc(C(c2c(O)ccc3ccccc23)N2CCOCC2)c(OC)c1` (centres undefined), for which the Potency was 11.7 µM (active). For `Cc1ccsc1C1NC(=O)c2c(sc3c2CCCC3)N1` (centres undefined) the value was 5.85 µM (active).

Take `CCN(CC)c1ccc(NC(=O)C2CC3CCC2C3)cc1` (centres undefined): the Potency was 10.4 µM (active). With `O=[N+]([O-])c1cc(C(F)(F)F)ccc1NCCOc1ccccc1` the figure was 7.36 µM (active); with `O=[N+]([O-])c1ccccc1NCCOc1ccccc1`, 7.36 µM (active). For `O=C(NC1CCCCC1)c1ccc2c(c1)OCCO2` the value was 2.93 µM (active).

For `O=C(NC1CC1)c1ccc(-c2ccccc2)cc1`, the Potency is 3.69 µM (active). On to `Cc1cccc(C(=O)NC2CCCCCCC2)c1`, for which the Potency is 2.93 µM (active). With `N#Cc1ccc(C(=O)NC2CCCCCCC2)cc1` the figure was 5.85 µM (active). With `N#Cc1nc(-c2ccccc2Cl)oc1N1CCCCC1` the figure was 16.5 µM (active); with `N#Cc1nc(COc2ccccc2)oc1N1CCCCC1`, 13.1 µM (active).

On to `N#Cc1nc(COc2ccccc2F)oc1N1CCCCCC1`, for which the Potency was 16.5 µM (active).

For `COc1ccc(N/C=C\C(=O)c2ccc(C)cc2)cc1OC`, the Potency is 14.7 µM (active). In the case of `Cc1ccc2c(CN3CCC(C)CC3)cc(=O)oc2c1C`, the Potency was 7.36 µM (active). As to `N/C(=N\NC(=O)Nc1ccc(Cl)cc1)c1ccccn1`, the Potency was 3.29 µM (active). For `Nc1c(C(=O)C2CC2)sc2nc3c(cc12)CCC3` the value was 1.85 µM (active); for `CSc1ccccc1C(=O)Nc1ccc2c(c1)CCC2`, 7.36 µM (active); for `COc1cccc2[nH]c(=O)c(-c3ccccc3)cc12`, 1.65 µM (active). For `COc1cccc(C(=O)Nc2ccc(C(F)(F)F)n(C)c2=O)c1`, the Potency was 1.47 µM (active). For `FC(F)(F)c1cc(Cl)c2nc(-c3ccccc3)cn2c1` the value was 0.369 µM (active); for `c1ccc(-c2nnc(-c3ccccc3)o2)cc1`, 1.31 µM (active); for `O=C(c1ccc(-c2cccc(Cl)c2Cl)o1)N1CCOCC1`, 4.65 µM (active). For `Cc1ccc(OCC(=O)Nc2ccccc2[N+](=O)[O-])c(Br)c1` the value was 1.31 µM (active); for `COc1cc2c(cc1OC)CN(c1ncccc1[N+](=O)[O-])CC2`, 18.5 µM (active). For `CC(=O)c1cnc(Nc2cccc(C)c2)s1` the value was 2.93 µM (active).

As for `O=C(COc1ccccc1)N1CCc2ccccc21`, the Potency was 4.65 µM (active).

Consider `CC1(C(=O)Nc2nc3ccccc3s2)CC1(Br)Br` (centres undefined), for which the Potency is 8.26 µM (active). For `CCCSc1nc(N)nc(-c2cccs2)c1C#N` the value was 13.1 µM (active).

`COc1ccccc1-c1cc(C(=O)N2CCOCC2)no1`: the Potency is 2.93 µM (active). With `COc1ccc2oc(C(=O)NC3CCCCC3)c(C)c2c1` the figure was 2.93 µM (active).

Regarding `COc1ccc(-c2nn(-c3ccccc3)cc2C#N)cc1`, the Potency was 4.14 µM (active).

`Cc1cc(C)c(C#N)c(SCc2cn3ccccc3n2)n1`: the Potency is 18.5 µM (active).
